Experimental data published in paper PMC7862700, “An all-to-all approach to the identification of sequence-specific readers for epigenetic DNA modifications on cytosine”.

Tests used:
Test in all cases: DAPPL (digital affinity profiling via proximity ligation, sequencing); 10 mM Tris-HCl pH 7.5, 50 mM NaCl, 1 mM DTT, 4% glycerol, room temperature, 30 min; GST-TFs on glutathione beads, 16-mer random dsDNA library, 0.1% formaldehyde crosslink after washing; high values mean tight binding
Details in all cases: protein: recombinant; tags: N-terminal GST; dsDNA, one strand shown
ERF = target: T1, ERF (Homo sapiens, UniProt P50548 1-548)
T1 sequence: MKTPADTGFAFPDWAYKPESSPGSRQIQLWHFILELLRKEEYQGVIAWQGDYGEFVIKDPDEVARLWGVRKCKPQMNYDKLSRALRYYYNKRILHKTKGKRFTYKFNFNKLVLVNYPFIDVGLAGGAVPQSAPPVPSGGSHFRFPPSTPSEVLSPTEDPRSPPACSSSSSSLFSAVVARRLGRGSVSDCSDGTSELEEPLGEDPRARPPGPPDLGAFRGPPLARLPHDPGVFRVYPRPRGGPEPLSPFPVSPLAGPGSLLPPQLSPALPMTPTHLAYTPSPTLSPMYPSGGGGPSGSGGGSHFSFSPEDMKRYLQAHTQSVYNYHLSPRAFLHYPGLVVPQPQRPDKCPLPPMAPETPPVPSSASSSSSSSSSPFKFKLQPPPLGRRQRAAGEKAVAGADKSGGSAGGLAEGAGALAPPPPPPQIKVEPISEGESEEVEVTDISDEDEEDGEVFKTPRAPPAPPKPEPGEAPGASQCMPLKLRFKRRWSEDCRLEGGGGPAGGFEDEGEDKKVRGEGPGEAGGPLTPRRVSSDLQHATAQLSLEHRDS
Procedure, shortened: (§1)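 Binding signal is defined as a hexamer's read frequency for one factor over its frequency for the tag-only sample. To obtain reads, GST-fused human transcription factors were expressed in yeast, captured on glutathione beads, barcoded with DNA and pooled with that sample. Pools met 200 nmole of a 16-mer random double-stranded DNA library in Tris/NaCl/DTT/glycerol buffer for 30 min at room temperature before washing, 0.1% formaldehyde crosslinking, proximity ligation (BsaI/T4 ligase, 1 h, 37 °C), PCR and Illumina NextSeq500 sequencing.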

ETV3L = target: T2, ETV3L (Homo sapiens, UniProt Q6ZN32 1-361)
T2 sequence: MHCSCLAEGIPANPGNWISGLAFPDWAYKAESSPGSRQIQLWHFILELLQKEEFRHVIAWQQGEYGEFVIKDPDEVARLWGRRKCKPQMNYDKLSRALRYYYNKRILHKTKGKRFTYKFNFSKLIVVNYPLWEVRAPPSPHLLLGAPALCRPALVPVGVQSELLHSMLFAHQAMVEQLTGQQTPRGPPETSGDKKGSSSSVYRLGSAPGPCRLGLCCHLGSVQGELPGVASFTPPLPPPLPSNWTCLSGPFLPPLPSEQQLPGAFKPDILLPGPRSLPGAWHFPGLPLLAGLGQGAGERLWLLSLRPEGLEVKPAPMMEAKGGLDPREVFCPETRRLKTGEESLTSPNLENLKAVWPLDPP
Procedure, shortened: as §1

ETS2 = target: T3, ETS2 (Homo sapiens, UniProt P15036 1-469)
T3 sequence: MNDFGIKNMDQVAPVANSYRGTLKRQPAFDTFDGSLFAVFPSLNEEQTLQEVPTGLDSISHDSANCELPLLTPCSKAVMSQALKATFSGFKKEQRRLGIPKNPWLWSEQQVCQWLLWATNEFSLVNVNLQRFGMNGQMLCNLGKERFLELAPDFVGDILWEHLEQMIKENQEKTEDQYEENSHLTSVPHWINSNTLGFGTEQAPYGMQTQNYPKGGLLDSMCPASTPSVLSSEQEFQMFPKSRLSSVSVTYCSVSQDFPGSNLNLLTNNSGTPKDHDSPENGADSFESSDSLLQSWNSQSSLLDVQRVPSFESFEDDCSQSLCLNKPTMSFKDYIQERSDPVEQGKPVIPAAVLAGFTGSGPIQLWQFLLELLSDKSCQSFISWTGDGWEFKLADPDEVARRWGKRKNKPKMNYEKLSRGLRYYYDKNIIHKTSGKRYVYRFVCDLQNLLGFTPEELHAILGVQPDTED
Procedure, shortened: as §1

SPDEF = target: T4, SPDEF (Homo sapiens, UniProt O95238 1-335)
T4 sequence: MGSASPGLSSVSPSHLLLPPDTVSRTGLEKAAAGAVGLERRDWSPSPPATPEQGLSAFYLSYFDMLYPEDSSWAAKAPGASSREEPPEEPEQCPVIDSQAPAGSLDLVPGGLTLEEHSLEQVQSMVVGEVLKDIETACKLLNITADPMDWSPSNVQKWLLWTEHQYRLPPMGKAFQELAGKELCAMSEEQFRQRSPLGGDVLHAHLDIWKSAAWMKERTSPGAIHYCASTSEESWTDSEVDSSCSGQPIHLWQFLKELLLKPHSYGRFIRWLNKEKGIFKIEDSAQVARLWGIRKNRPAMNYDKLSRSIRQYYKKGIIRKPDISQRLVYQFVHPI
Procedure, shortened: as §1

ETV7 = target: T5, ETV7 (Homo sapiens, UniProt Q9Y603 1-341)
T5 sequence: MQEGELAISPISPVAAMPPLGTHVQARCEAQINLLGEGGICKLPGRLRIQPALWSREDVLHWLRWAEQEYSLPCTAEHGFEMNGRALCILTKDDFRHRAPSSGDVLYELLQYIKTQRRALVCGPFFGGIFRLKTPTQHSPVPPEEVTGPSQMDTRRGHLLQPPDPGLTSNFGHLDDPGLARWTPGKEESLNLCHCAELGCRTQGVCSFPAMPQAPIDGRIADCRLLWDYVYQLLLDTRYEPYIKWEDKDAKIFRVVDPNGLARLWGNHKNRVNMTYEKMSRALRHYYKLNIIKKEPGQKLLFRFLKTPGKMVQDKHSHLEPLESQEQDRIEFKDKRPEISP
Procedure, shortened: as §1

ELF5 = target: T6, ELF5 (Homo sapiens, UniProt Q9UKW6-2 1-255)
T6 sequence: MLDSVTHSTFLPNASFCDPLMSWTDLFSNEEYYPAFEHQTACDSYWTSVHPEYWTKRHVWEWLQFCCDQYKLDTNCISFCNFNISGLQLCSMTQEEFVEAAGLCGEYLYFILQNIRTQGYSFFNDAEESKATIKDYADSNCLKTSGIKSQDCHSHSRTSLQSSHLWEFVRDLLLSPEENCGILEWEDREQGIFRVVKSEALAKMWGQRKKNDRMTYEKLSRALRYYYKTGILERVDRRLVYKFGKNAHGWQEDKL
Procedure, shortened: as §1

ETV3 = target: T7, ETV3 (Homo sapiens, UniProt P41162-2 1-143)
T7 sequence: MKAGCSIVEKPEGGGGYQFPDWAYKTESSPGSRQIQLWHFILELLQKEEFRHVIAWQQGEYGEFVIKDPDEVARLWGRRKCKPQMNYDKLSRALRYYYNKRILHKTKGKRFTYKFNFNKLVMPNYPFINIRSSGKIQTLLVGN
Procedure, shortened: as §1

ETV6 = ETV6 (Homo sapiens, UniProt P41212 1-452)
ETV6, sequence (P41212 whole entry): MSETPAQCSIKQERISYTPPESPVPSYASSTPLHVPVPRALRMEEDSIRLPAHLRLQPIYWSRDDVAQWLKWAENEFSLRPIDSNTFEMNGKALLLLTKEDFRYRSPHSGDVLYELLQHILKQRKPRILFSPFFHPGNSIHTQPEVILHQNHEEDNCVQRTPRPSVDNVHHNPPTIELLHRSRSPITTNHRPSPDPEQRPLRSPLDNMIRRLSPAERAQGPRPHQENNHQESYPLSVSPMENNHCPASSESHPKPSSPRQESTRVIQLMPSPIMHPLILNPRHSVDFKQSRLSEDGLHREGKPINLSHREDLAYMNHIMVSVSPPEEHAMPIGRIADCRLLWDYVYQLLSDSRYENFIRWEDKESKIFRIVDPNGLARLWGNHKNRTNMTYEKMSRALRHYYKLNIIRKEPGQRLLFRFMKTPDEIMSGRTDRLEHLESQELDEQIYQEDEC
Procedure, shortened: as §1

Sequence | binding signal (ERF) | binding signal (ETV3L) | binding signal (ETS2) | binding signal (SPDEF) | binding signal (ETV7) | binding signal (ELF5) | binding signal (ETV3) | binding signal (ETV6)
CAACTT | 1.44 fold enrichment (6-mer frequency, TF over GST control) | 1.51 fold enrichment (6-mer frequency, TF over GST control) | 1.6 fold enrichment (6-mer frequency, TF over GST control) | 1.49 fold enrichment (6-mer frequency, TF over GST control) | 1.37 fold enrichment (6-mer frequency, TF over GST control) | 1.61 fold enrichment (6-mer frequency, TF over GST control) | 1.55 fold enrichment (6-mer frequency, TF over GST control) | 1.62 fold enrichment (6-mer frequency, TF over GST control)
TAGCTT | 1.29 fold enrichment (6-mer frequency, TF over GST control) | 1.24 fold enrichment (6-mer frequency, TF over GST control) | 1.29 fold enrichment (6-mer frequency, TF over GST control) | 1.08 fold enrichment (6-mer frequency, TF over GST control) | 1.16 fold enrichment (6-mer frequency, TF over GST control) | 1.22 fold enrichment (6-mer frequency, TF over GST control) | 1.16 fold enrichment (6-mer frequency, TF over GST control) | 1.28 fold enrichment (6-mer frequency, TF over GST control)
ATCGAA | 1.18 fold enrichment (6-mer frequency, TF over GST control) | 1.16 fold enrichment (6-mer frequency, TF over GST control) | 1.2 fold enrichment (6-mer frequency, TF over GST control) | 1.09 fold enrichment (6-mer frequency, TF over GST control) | 1.25 fold enrichment (6-mer frequency, TF over GST control) | 1.05 fold enrichment (6-mer frequency, TF over GST control) | 1.03 fold enrichment (6-mer frequency, TF over GST control) | 1.05 fold enrichment (6-mer frequency, TF over GST control)
CTACTG | 1.4 fold enrichment (6-mer frequency, TF over GST control) | 1.37 fold enrichment (6-mer frequency, TF over GST control) | 1.34 fold enrichment (6-mer frequency, TF over GST control) | 1.21 fold enrichment (6-mer frequency, TF over GST control) | 1.26 fold enrichment (6-mer frequency, TF over GST control) | 1.32 fold enrichment (6-mer frequency, TF over GST control) | 1.16 fold enrichment (6-mer frequency, TF over GST control) | 1.24 fold enrichment (6-mer frequency, TF over GST control)
TTCTAT | 1.46 fold enrichment (6-mer frequency, TF over GST control) | 1.35 fold enrichment (6-mer frequency, TF over GST control) | 1.38 fold enrichment (6-mer frequency, TF over GST control) | 1.35 fold enrichment (6-mer frequency, TF over GST control) | 1.33 fold enrichment (6-mer frequency, TF over GST control) | 1.3 fold enrichment (6-mer frequency, TF over GST control) | 1.33 fold enrichment (6-mer frequency, TF over GST control) | 1.28 fold enrichment (6-mer frequency, TF over GST control)
TAATAA | 1.28 fold enrichment (6-mer frequency, TF over GST control) | 1.24 fold enrichment (6-mer frequency, TF over GST control) | 1.21 fold enrichment (6-mer frequency, TF over GST control) | 1.19 fold enrichment (6-mer frequency, TF over GST control) | 1.14 fold enrichment (6-mer frequency, TF over GST control) | 1.15 fold enrichment (6-mer frequency, TF over GST control) | 1.11 fold enrichment (6-mer frequency, TF over GST control) | 1.17 fold enrichment (6-mer frequency, TF over GST control)
CCTAAA | 1.4 fold enrichment (6-mer frequency, TF over GST control) | 1.32 fold enrichment (6-mer frequency, TF over GST control) | 1.33 fold enrichment (6-mer frequency, TF over GST control) | 1.32 fold enrichment (6-mer frequency, TF over GST control) | 1.34 fold enrichment (6-mer frequency, TF over GST control) | 1.27 fold enrichment (6-mer frequency, TF over GST control) | 1.28 fold enrichment (6-mer frequency, TF over GST control) | 1.25 fold enrichment (6-mer frequency, TF over GST control)
TATAAT | 1.25 fold enrichment (6-mer frequency, TF over GST control) | 1.23 fold enrichment (6-mer frequency, TF over GST control) | 1.19 fold enrichment (6-mer frequency, TF over GST control) | 1.27 fold enrichment (6-mer frequency, TF over GST control) | 1.17 fold enrichment (6-mer frequency, TF over GST control) | 1.18 fold enrichment (6-mer frequency, TF over GST control) | 1.19 fold enrichment (6-mer frequency, TF over GST control) | 1.24 fold enrichment (6-mer frequency, TF over GST control)
CGATTC | 1.09 fold enrichment (6-mer frequency, TF over GST control) | 1.18 fold enrichment (6-mer frequency, TF over GST control) | 1.24 fold enrichment (6-mer frequency, TF over GST control) | 1.13 fold enrichment (6-mer frequency, TF over GST control) | 1.06 fold enrichment (6-mer frequency, TF over GST control) | 1.11 fold enrichment (6-mer frequency, TF over GST control) | 1.23 fold enrichment (6-mer frequency, TF over GST control) | 1.11 fold enrichment (6-mer frequency, TF over GST control)
CTCCCA | 1.54 fold enrichment (6-mer frequency, TF over GST control) | 1.29 fold enrichment (6-mer frequency, TF over GST control) | 1.37 fold enrichment (6-mer frequency, TF over GST control) | 1.42 fold enrichment (6-mer frequency, TF over GST control) | 1.07 fold enrichment (6-mer frequency, TF over GST control) | 1.41 fold enrichment (6-mer frequency, TF over GST control) | 1.34 fold enrichment (6-mer frequency, TF over GST control) | 1.46 fold enrichment (6-mer frequency, TF over GST control)
AACTTA | 1.29 fold enrichment (6-mer frequency, TF over GST control) | 1.14 fold enrichment (6-mer frequency, TF over GST control) | 1.22 fold enrichment (6-mer frequency, TF over GST control) | 1.16 fold enrichment (6-mer frequency, TF over GST control) | 1.14 fold enrichment (6-mer frequency, TF over GST control) | 1.25 fold enrichment (6-mer frequency, TF over GST control) | 1.14 fold enrichment (6-mer frequency, TF over GST control) | 1.32 fold enrichment (6-mer frequency, TF over GST control)
ATGCAA | 1.23 fold enrichment (6-mer frequency, TF over GST control) | 1.26 fold enrichment (6-mer frequency, TF over GST control) | 1.26 fold enrichment (6-mer frequency, TF over GST control) | 1.3 fold enrichment (6-mer frequency, TF over GST control) | 1.19 fold enrichment (6-mer frequency, TF over GST control) | 1.26 fold enrichment (6-mer frequency, TF over GST control) | 1.17 fold enrichment (6-mer frequency, TF over GST control) | 1.24 fold enrichment (6-mer frequency, TF over GST control)
CCGCTC | 1.66 fold enrichment (6-mer frequency, TF over GST control) | 1.74 fold enrichment (6-mer frequency, TF over GST control) | 1.54 fold enrichment (6-mer frequency, TF over GST control) | 1.44 fold enrichment (6-mer frequency, TF over GST control) | 1.42 fold enrichment (6-mer frequency, TF over GST control) | 1.53 fold enrichment (6-mer frequency, TF over GST control) | 1.46 fold enrichment (6-mer frequency, TF over GST control) | 1.32 fold enrichment (6-mer frequency, TF over GST control)
ACGCCT | 1.15 fold enrichment (6-mer frequency, TF over GST control) | 1.31 fold enrichment (6-mer frequency, TF over GST control) | 1.17 fold enrichment (6-mer frequency, TF over GST control) | 1.12 fold enrichment (6-mer frequency, TF over GST control) | 1.01 fold enrichment (6-mer frequency, TF over GST control) | 1.09 fold enrichment (6-mer frequency, TF over GST control) | 1.19 fold enrichment (6-mer frequency, TF over GST control) | 1.3 fold enrichment (6-mer frequency, TF over GST control)
TATACA | 1.34 fold enrichment (6-mer frequency, TF over GST control) | 1.3 fold enrichment (6-mer frequency, TF over GST control) | 1.37 fold enrichment (6-mer frequency, TF over GST control) | 1.44 fold enrichment (6-mer frequency, TF over GST control) | 1.35 fold enrichment (6-mer frequency, TF over GST control) | 1.29 fold enrichment (6-mer frequency, TF over GST control) | 1.31 fold enrichment (6-mer frequency, TF over GST control) | 1.25 fold enrichment (6-mer frequency, TF over GST control)
